Screening data: PubChem, several laboratories
FAS TE block = inhibitors of human fatty acid synthase thioesterase domain | P49327 | recombinant FAS-TE, OMFH fluorogenic substrate, fluorescence endpoint | inhibition, % at 15 µM | 360,000 compounds, 0.67% hits | AID 602261;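 active = compounds whose normalised, plate-corrected inhibition of enzyme fluorescence in the single-dose primary screen is 50% or more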;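 note: 0% = DMSO with enzyme and 100% = substrate without enzyme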
KLK7 zymogen act = proKLK7 (human) activation, primary screen; P49862; purified proKLK7, EDANS-DABCYL substrate fluorescence; 100% is mature enzyme control, 0% vehicle; activation, % at 7 µM; 370,000 compounds, 0.9% hits; AID 652039;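 active = activation above the mean of all tested compounds plus 3 SD, computed per campaign excluding outliers beyond control limits, cut at about 13% in these data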
FXN GAA850 act = frataxin GAA850 promoter activation | 360,000 compounds, 0.56% hits | AID 540364 | activation, % at 6 µM | HEK293 lucGAA850 FXN promoter luciferase reporter, 24 h; percent of 10 µM SAHA response;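 active = activation above the average of all compounds screened plus 3 SD, cutoff fixed separately per campaign, cut at about 7.5% in these data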;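 note: 0% = DMSO wells and 100% = 10 µM SAHA wells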
SMARCA2 activ = SMARCA2 function activation, primary screen. activation, % at 9.1 µM. 370,000 compounds, 1% hits. MG213 cells, MMTV-luciferase reporter, dexamethasone, overnight. AID 652017; in the data active = activation above about 7.8%;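 note: 0% = vehicle wells and 100% = reference activator wells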
proKLK7 act conf = confirmation of human kallikrein-7 zymogen activators. shares compounds with KLK7 zymogen act. purified proKLK7, EDANS-DABCYL substrate fluorescence; scaled: vehicle 0, mature enzyme 100. activation, % at 7 µM. 3,200 compounds, 68% hits;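 active = activation, as change over the incubation, above the mean of all tested compounds plus 3 SD, cut at about 13% in these data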
EDANS interfere = fluorescence interference counter-screen for KLK7 activators; activation, % at 7 µM; 3,200 compounds, 80% hits; AID 686952; shares compounds with KLK7 zymogen act; EDANS-DABCYL substrate fluorescence interference, no enzyme, 4 h; solvent 0%, active enzyme control 100%;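 active = activation above the all-compound mean plus 3 SD, ignoring values outside control-based bounds, cut at about 4.8% in these data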;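 note: value is the 4 h activation minus the activation read at time zero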
The depositor's hits bear a star; · = no result shown. Shown are actives, neighbours in structure and some others; about 2.9% of the full set was active somewhere.

SMILES	FAS TE block	KLK7 zymogen act	FXN GAA850 act	SMARCA2 activ	proKLK7 act conf	EDANS interfere
CCC(C)C(=O)Nc1cc(Cl)ccc1C(=O)O (centres undefined)	-4	0	0	-1	·	·
COc1ccc(-c2c(C)c3ccc(O)cc3oc2=O)cc1OC	-11	36*	-1	6	69*	74*
CCn1cc(C2C(C(=O)Nc3ccc(Br)cn3)=C(C)NC3=C2C(=O)CCC3)c(C)n1 (centres undefined)	-15	16*	1	0	17*	17*
O=c1[nH]c(Cc2ccc(Cl)cc2)nc2ccccc12	2	0	3	1	·	·
Cc1cccc(C2Nc3ccccc3C(=O)N2CCc2ccccc2)n1 (centres undefined)	6	21*	-3	0	6	11*
CCN1C(=O)c2cccc3c(S(=O)(=O)NCc4ccco4)ccc1c23	0	3	0	0	·	·
Cc1nn(-c2ccc(F)cc2)c2sc(C(=O)OC3CCOC3=O)cc12 (centres undefined)	7	20*	2	-2	24*	23*
CN1c2ccccc2-c2nc3ccccc3n2C1c1cccs1 (centres undefined)	21	40*	0	0	-12	-11
Cc1ccc(NC(=O)C2CCN(C(=O)[C@@H]3Cc4ccccc4CN3)CC2)c(C)c1	-6	0	0	-1	·	·
COc1ccc(-c2cn(-c3ccc(C)cc3)c(=O)n2CC(=O)Nc2cccc(F)c2)cc1	10	0	-2	-2	·	·
C=CCc1ccc(OCCOCCNCCOC)c(OC)c1	-7	1	0	0	·	·
CCOC(=O)N1CCN(C(=O)COC(=O)c2ccccc2NCCO)CC1	-5	25*	-2	-2	28*	38*
O=C(Oc1ccc2ccc(=O)oc2c1)c1cccs1	-3	581*	3	-1	789*	771*
O=C(O)COc1ccc2nsnc2c1Cl	-13	19*	1	1	27*	24*
Cc1ccc2nc(-c3ccc(SCC(=O)O)nc3)[nH]c2c1	-12	16*	2	-4	23*	27*
O=C(Nc1cccc(NC(=O)c2ccc(-c3ccc(Br)cc3)o2)c1)c1ccco1	32	440*	-3	-2	446*	213*
COc1ccc(-c2cc(C(=O)Nc3ccc(S(N)(=O)=O)cc3)c3ccccc3n2)cc1OC	-4	131*	2	1	77*	95*
Cc1c(CCC(=O)NCCC(=O)O)c(=O)oc2cc3occ(-c4ccccc4)c3cc12	-2	-1	-1	-3	·	·
c1csc(C2Nc3ccccc3-c3nc4ccccc4n32)c1 (centres undefined)	-2	90*	2	1	30*	27*
COc1c(C)cc(S(=O)(=O)NCc2ccccn2)c(C)c1C	-4	0	1	2	·	·
COc1ccc(CN(C(=S)Nc2ccccc2)C2CC(=O)N(c3ccc(F)cc3)C2=O)cc1 (centres undefined)	22	0	-1	0	·	·
COCCCN1C(=O)c2[nH]nc(-c3ccccc3O)c2C1c1ccc(Cl)cc1 (centres undefined)	-56	0	-14	-3	·	·
CC1C(=O)N(Cc2cn(CCC3OCCCO3)nn2)CCS(=O)(=O)N1Cc1ccc(-c2ccc(Cl)cc2)cc1 (centres undefined)	16	1	-1	-6	·	·
CCOC(=O)c1c(CN2CCCCC2)n(C)c2cc(Br)c(O)c(CN(C)C)c12	-6	·	0	·	·	·
CC(OC(=O)c1ccc(Cl)c(S(=O)(=O)N2CCc3ccccc32)c1)C(=O)Nc1ncc(Cl)cc1Cl (centres undefined)	20	0	0	-1	·	·
Cc1cc2c3c(c1C)C1(C(=O)N3C(C)(C)CC2C)C(C#N)=C(N)OC2=C1C(=O)CC(C)(C)C2 (centres undefined)	0	0	1	-4	·	·
CCOC(=O)c1c2ccc(OCC(=O)NN)cc2n2ccccc12	-7	49*	-2	-1	-27	-33
O=c1c2ccccc2nc(/C=C/c2ccc([N+](=O)[O-])o2)n1CCCO	-17	-1	-10	-4	·	·
CC1CN=C(c2ccccc2)O1 (centres undefined)	-4	1	1	1	·	·
COCc1cc(C)nc(SCC(=O)Nc2nc(C)cs2)c1C#N	-2	76*	3	2	140*	136*
